CYP2C19 inh: inhibitors of human CYP2C19 | P33261 | CYP2C19 Supersomes, luciferin-H EGE luminescence, 30 min | inhibition, % at 5 µM | 96,000 tested, 21% active;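 active = CYP2C19 inhibition above a set limit at 5 µM in the primary screen, cut at about 50% in these data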;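 also: plate controls were negative control wells for no effect and 2.5 mM tranylcypromine positive control for full effect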
Target sequence (P33261 whole entry, looked up): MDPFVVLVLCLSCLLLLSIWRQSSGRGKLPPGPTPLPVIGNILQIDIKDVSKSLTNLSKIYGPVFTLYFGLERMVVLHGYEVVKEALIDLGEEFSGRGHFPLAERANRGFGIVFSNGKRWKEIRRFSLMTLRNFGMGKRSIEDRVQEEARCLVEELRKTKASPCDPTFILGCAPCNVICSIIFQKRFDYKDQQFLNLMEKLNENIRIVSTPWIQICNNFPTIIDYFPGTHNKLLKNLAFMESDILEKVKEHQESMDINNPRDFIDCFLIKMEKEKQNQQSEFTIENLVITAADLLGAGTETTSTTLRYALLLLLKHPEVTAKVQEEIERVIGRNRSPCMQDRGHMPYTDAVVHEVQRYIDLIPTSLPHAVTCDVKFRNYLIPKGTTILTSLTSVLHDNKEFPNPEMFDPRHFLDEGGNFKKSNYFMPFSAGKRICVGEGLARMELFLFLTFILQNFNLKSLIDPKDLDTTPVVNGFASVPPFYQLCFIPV
CYP2C19 act: cytochrome P450 2C19 (human) activation. P33261. recombinant CYP2C19, luciferin-H EGE luminescence; hits give high values; 0 = fully inhibited enzyme, 1 = untreated enzyme. activation factor at 5 µM. 96,000 tested, under 10 active;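 active = activation factor of at least 2 at 5 µM in the primary screen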;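 also: 0 = wells with 2.5 mM tranylcypromine and 1 = vehicle-only wells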
CYP2C9 activ: CYP2C9 (human) activation; P11712; recombinant CYP2C9, luciferin-H conversion, luminescence; hits give high values; factor 1 = untreated enzyme, 0 = blocked; activation factor at 5 µM; 96,000 tested, 1.4% active; AID 1024;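 active = activation factor of 2 or more for CYP2C9 at a 5 µM dose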;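 also: 0 = sulfaphenazole-blocked wells and 1 = vehicle-only wells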
CYP2C9 inhib: blocks human cytochrome P450 2C9. CYP2C9 Supersomes, luciferin-H conversion, luminescence. 96,000 tested, 20% active. AID 777. inhibition, % at 5 µM. P11712;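 active = blocking of liver enzyme CYP2C9 beyond about 50% at 5 µM, limit read from the data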
Cav3 T inh: inhibitors of human Cav3.2 T-type calcium channel. Cav3.2-expressing cells, Fluo-4 calcium fluorescence FDSS; hits give low values. B-score at 10 µM. 100,000 tested, 4% active. AID 449739;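 active = single-dose well whose peak fluorescence ratio is a statistical outlier from its plate by either plate-standardised score or position-corrected B-score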
Starred values were filed as active, the others as inactive; · = no result given. Only some compounds are listed: those with a hit (about 27% of all), similar ones and a draw of the others.

SMILES	CYP2C19 inh	CYP2C19 act	CYP2C9 activ	CYP2C9 inhib	Cav3 T inh
O=C1CCCN1CC(O)CS(=O)(=O)c1ccc(Cl)cc1 (configuration not stated)	34	0.7	0.9	14	-0.036
COc1cccc(N2CCN(C(=O)c3[nH]c(C)c(C(C)=O)c3C)CC2)c1	23	0.8	0.7	34	0.097
CCCNC(=O)c1ccccc1NS(=O)(=O)c1ccc(OC)c(OC)c1	·	·	·	·	-0.77
COC(=O)C1=C(C)N(CCCC(=O)O)C(=O)NC1c1ccccc1OS(=O)(=O)c1ccc([N+](=O)[O-])cc1 (configuration not stated)	·	·	·	·	1.1
CN1CCN(c2oc(-c3ccco3)nc2S(=O)(=O)c2ccccc2)CC1	4	1	0.7	29	-0.016
Cc1cccc(C)c1OCC(O)Cn1nnc2ccccc21 (configuration not stated)	59*	0.4	0.8	17	-1.1
O=C(NCc1ccc(C(F)(F)F)cc1)C1CC(c2ccccc2[N+](=O)[O-])=NO1 (configuration not stated)	38	0.6	1.8	-77	-0.81
COCCCN1C(=O)c2ccc(C(=O)Nc3ccc(OC)cc3)cc2C1=O	10	0.9	0.9	13	0.57
CCOC(=O)N1CCN(C(=O)c2sc3nc(-c4ccc(F)cc4)cn3c2C)CC1	64*	0.4	0.3	69*	·
CCN(CC)CCNC(=O)c1ccc2c(=O)n(CCc3ccccc3)c(=O)[nH]c2c1	18	0.8	1	-1	1
COc1cc(NC(=O)c2ccc(CNc3c(N4CCOCC4)c(=O)c3=O)cc2)cc(OC)c1	9	0.9	0.6	36	2.1
CO/N=C(/CNC(=O)c1ccc(Cl)cc1Cl)c1ccc(Cl)cc1	62*	0.4	1	5	·
COCC(C)NC(=O)C1CC(c2cccc(Br)c2)=NO1 (configuration not stated)	0	1	2.1*	-110	0.19
COc1ccc(-c2nnn(CC(=O)N(Cc3ccccc3Cl)C(C(=O)NCC3CCCO3)c3ccco3)n2)cc1OC (configuration not stated)	19	0.8	0.1	92*	-1
CC(=O)NS(=O)(=O)c1cccnc1Nc1ccc(Cl)c(Cl)c1	4	1	0.3	71*	-2.4
CCOC(=O)N1CCN(C(=O)CSc2nc(-c3cccc(C)c3)ns2)CC1	49	0.5	0.3	69*	-3.2
O=C(C1CC=CCC1)N1CCN(C(=O)C2CC=CCC2)CC1 (configuration not stated)	·	·	·	·	-0.068
COc1ccc(N(C(=O)c2ccco2)S(=O)(=O)c2ccccc2)cc1	87*	0.1	0.1	92*	0.15
O=C(/C=C/NNC(=O)c1ccccc1)c1ccccc1	17	0.8	0.9	7	0.57
CCC(CC)C(=O)Nc1cccc(C(=O)Nc2ccc(S(=O)(=O)Nc3ccc(C)cc3)cc2)c1	87*	0.1	0.1	90*	-2.4
Cc1ccc2oc(-c3cccc(NC(=O)Cc4cccs4)c3)nc2c1	21	0.8	0.2	84*	0.23
COc1ccc(-c2cc(N)n(S(=O)(=O)c3c(F)c(F)c(F)c(F)c3F)n2)cc1OC	59*	0.4	0.2	83*	-1.4
CCOc1ccc(/C=N/O)cc1	55*	0.4	0.9	14	-0.44
CCOc1cc(S(=O)(=O)N2CCCCC2)ccc1F	17	0.8	1.4	-37	-0.13
Cc1ccc(-c2nnc(SCC(=O)Nc3ccccc3F)o2)cc1	24	0.8	0.6	37	-1.8
SMILES	CYP2C19 inh	CYP2C19 act	CYP2C9 activ	CYP2C9 inhib	Cav3 T inh
CCn1c2ccccc2c2nnc(SCC(=O)NCCOC)nc21	55*	0.4	1	-4	0.4
CCOC(=O)N1CCN(c2cc3[nH]c(=S)[nH]c3cc2F)CC1	15	0.8	1.1	-9	-1.6
COc1ccc(CC2CCOC2=O)cc1 (configuration not stated)	76*	0.2	1	3	0.34
N#C/C(=C(/O)CN1C(=O)c2ccccc2C1=O)c1nc2ccccc2[nH]1	20	0.8	0.5	51*	-4.2
O=S(=O)(NCCSc1ccccc1)c1ccc2c(c1)OCCO2	87*	0.1	1	2	-5*
Cc1nc2ccccc2c(=O)n1NCc1cc(Br)cs1	42	0.6	0.8	19	-0.96
CCNS(=O)(=O)c1ccc(NC(=O)Cc2ccc(F)cc2)cc1	10	0.9	0.5	48	-1.6
O=C(C1CCN(S(=O)(=O)c2cccs2)CC1)N1CCN(c2ccccc2)CC1	-6	1.1	1	3	0.67
Brc1ccc(-c2cnc3n2CCCC3)cc1	50*	0.5	1	-2	·
CC(=O)OC1CSc2nc3ccccc3n2C1 (configuration not stated)	·	·	·	·	1.3
CCOCCCNC(=O)C1CCCN1C(=O)NC1CCCCC1 (configuration not stated)	-3	1	1	1	0.016
O=C(Nc1nnc(SCc2ccccc2Cl)s1)C1COc2ccccc2O1 (configuration not stated)	10	0.9	0.5	55*	-1.2
CCN(CC(=O)NC(c1ccccc1)c1ccccc1)Cc1nc2ccccc2c(=O)[nH]1	65*	0.4	0.5	49	-3.9
COCCn1cc(C(=O)N2CCC(C)CC2)c2c3ccccc3n(C)c2c1=O	-7	1.1	1	4	0.025
O=C(Nc1cc(Cl)ccc1Cl)c1ccc(OC(=O)c2ccco2)cc1	-8	1.1	1.5	-51	-0.21
Cc1cnn(CCC(=O)NNC(=S)Nc2ccccc2)c1	3	1	0.9	7	-0.9
Cc1cc(Cl)c(S(=O)(=O)Nc2ccc3c(c2)OCCO3)cc1OCC(=O)NC1CCCCC1	16	0.8	0.6	36	-2.3
CCOC(=O)c1c(N2C(=O)C=CC2=O)sc(C)c1C	9	0.9	0.8	19	0.012
CC1(C)NC(=O)N(CC(=O)OCC(=O)Nc2cccc(F)c2)C1=O	49	0.5	0.6	39	-0.3
O=C(OC(C(=O)NC1CCCC1)c1ccccn1)c1cccs1 (configuration not stated)	6	0.9	1	0	0.56
O=C1c2ccccc2C(=O)N1CC(=O)N1c2ccccc2CCc2ccccc21	3	1	0.9	8	1.4
CN(C)C1NC(=O)c2cc(-c3ccccc3)sc2N1 (configuration not stated)	46	0.5	0.7	28	-0.43
Cc1noc(C)c1COC(=O)[C@H](C)NS(=O)(=O)c1ccc(Cl)c(Cl)c1	98*	0	0.4	62*	-0.58
CNC(=O)c1ccsc1NC(=O)c1ccccc1	·	·	·	·	0.8
COc1ccc(NC(=O)CSc2nc(C)c3c(c2C#N)CCCC3)cc1	20	0.8	0.8	21	-0.72
O=C(NCCCn1ccnc1)c1ccc2c(c1)OCCO2	97*	0	0.4	58*	-0.21
Cc1nc(SCC(=O)NC(=O)NCc2ccccc2)nc(C)c1C	59*	0.4	0.7	33	-0.97
O=C1NNC(=O)C2C3C=CC(C4CC34)C12 (configuration not stated)	4	1	1	2	0.83
O=C(NCCc1ccccc1)C(=O)NCC1CCCO1 (configuration not stated)	12	0.9	0.9	6	0.68
NC(=O)C1=C[C@@H](c2ccc(Br)cc2)C[C@@H](OCCCCO)O1	·	·	·	·	0.42
